This is one part of the list. A number with no mark means an inactive call. Activity calls are given as the source filed them.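 The calls were made as follows: active = mean activation over replicate wells exceeds the adjusted hit threshold taken from the earlier primary screen (cut at about 20% in these data); inactive = the rest.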

Sequence of cAMP-dependent protein kinase type I-alpha regulatory subunit (Bos taurus) (P00514 whole entry, looked up): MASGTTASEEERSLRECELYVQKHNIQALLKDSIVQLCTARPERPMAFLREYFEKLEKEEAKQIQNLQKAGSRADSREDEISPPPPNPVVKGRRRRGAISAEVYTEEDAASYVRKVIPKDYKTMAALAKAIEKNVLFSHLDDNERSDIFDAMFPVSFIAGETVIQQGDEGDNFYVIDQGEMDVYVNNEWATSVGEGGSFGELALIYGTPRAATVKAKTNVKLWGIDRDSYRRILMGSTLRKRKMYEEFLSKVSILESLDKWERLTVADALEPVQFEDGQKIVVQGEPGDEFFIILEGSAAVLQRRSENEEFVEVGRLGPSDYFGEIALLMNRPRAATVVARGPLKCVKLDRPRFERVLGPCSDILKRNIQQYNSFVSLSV

The test has as its target cAMP-dependent protein kinase type I-alpha regulatory subunit (Bos taurus) (UniProt P00514). Put plainly: activators of PKA-R1A holoenzyme, confirmation, biochemical, fluorescence polarization, Cy5-IP20, triplicate (AID 504800).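 Also: 0% = holoenzyme mix with DMSO only and 100% = cGMP-activated control wells.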 As to conditions: PKA-R1A holoenzyme dissociation, at 11.4 µM, hits give high values. On the technique in general: In fluorescence polarisation assays a small probe gives low polarisation when free and higher when bound to something large.
For `COc1ccc(CNc2nnnn2C)cc1`, the activation is 6.31%. In the case of `CN(C(=O)CSc1nnc(Nc2ccccc2)s1)C1CCS(=O)(=O)C1` (stereo not given), the activation was 1.24%. For `CCOc1cc(C(=O)Nc2c(C)ccc3nsnc23)cc(OCC)c1OCC`, the activation is -1.31%. As for `COc1ccccc1N1CC(C(=O)Nc2nnc(SCC(=O)NC(C)C)s2)CC1=O` (stereo not given), the activation is -1.21%. With `CCC(Oc1ccccc1C)C(=O)Nc1ccc(S(=O)(=O)Nc2cc(C)on2)cc1` (stereo not given) the figure was 2.1%; with `N#Cc1ccccc1CN1C(=O)S/C(=C/c2cccn2-c2cccc(C(=O)O)c2)C1=O`, 26.8% (active).

Regarding `Cc1ccc2nc3c(cc(C(=O)NCCc4ccccc4)c(=N)n3CC3CCCO3)c(=O)n2c1` (stereo not given), the activation is 4.46%. The result for `COc1ccc(NC(=O)c2ccc(C#CC(C)(C)O)cc2)cc1` reads -0.53%; that for `CCCC(=O)Nc1ncnc2c1ncn2[C@@H]1O[C@@H]2OP(=O)(O)OC[C@H]2[C@H]1OC(=O)CCC`, 43.8% (active).

Regarding `O=C(Nc1ccc2c(c1)[C@@H]1C[C@@H](CC(=O)N3CCCCC3)O[C@@H](CO)[C@@H]1O2)NC1CCCCC1`, the activation is 4.17%.

For the origin of these results see PubChem BioAssay AID504800 (The Scripps Research Institute Molecular Screening Center, 2011).
